Among the data in PubChem BioAssay (NCI) are growth inhibition values, retold here.

Compounds without any hit were thinned out: in the full panel of roughly 79,000, 15% have a hit. A number with no mark means an inactive call. Calls of active or inactive are those of the source. No stated cut-off is given here; in the data, active means growth inhibition above about 70%; inactive means the rest.

A short description of one assay: NCI Yeast Anticancer Drug Screen. Data for the rad50 strain (AID 155).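 Further: 0% = growth of vehicle-only cultures of the same strain.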 To be noted: S. cerevisiae rad50 strain growth inhibition; at 50.0 µM; active compounds read high. Summed up:
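Cells are treated with compound, grown, and their growth is then scored against vehicle-only cultures of the same repair-deficient yeast strain.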
`CCCCCCCCCCCCCCOC(=O)C(N)Cc1ccc(O)cc1` (stereo not given): the growth inhibition is 98.6% (active).
The same measure, in the same setting: in the case of `CN(C)c1ccc(C(O)(Cc2cccc(C#N)c2)c2ccc(N(C)C)cc2)cc1` it was 63.5%; in that of `O=C(NNC(=O)c1cccc(C(=O)NNC(=O)c2ccc(Cl)c(Cl)c2)n1)c1ccc(Cl)c(Cl)c1`, 44.5%; in that of `C=C1C(=O)O[C@H]2[C@H](OC(C)=O)[C@@H](C)CCC/C(C)=C/CC[C@@]3(C)O[C@@H]3C[C@@H]12`, 91.9% (active).
Regarding `O=C(c1ccccc1)C1OC1c1ccccc1Cl` (stereo not given), the growth inhibition was -13.7%.
As for `[N-]=[N+]=Nc1ccc(SSCCC(=O)ON2C(=O)CCC2=O)cc1`, the growth inhibition is 98.6% (active).
The same measure, in the same setting: the result for `Cc1cc(N(CCC#N)CCC#N)ccc1/C(N=Nc1cccc([N+](=O)[O-])c1)=N/NC(=O)c1cc(Cl)ccc1O` reads 63.4%; that for `CC(C)/C(Cl)=N\OC(=O)Nc1ccc(S(N)(=O)=O)cc1`, 12.7%; that for `CCCCCCCCCCCCCC(=O)OCC(O)CO` (stereo not given), -2.25%.
In the case of `O=C1C=CC(=O)N1C1CCCCC1`, the growth inhibition was 99.6% (active).
Same read-out and setting: in the case of `CCCCCCCCCCCC(=O)OCC1OC(n2cc(F)c(=O)[nH]c2=O)C(N)C(O)C1O` (stereo not given) it was 90.2% (active); in that of `CN(C)c1ccc(C2C=C(c3ccccc3)Oc3ccccc32)cc1` (stereo not given), 96.7% (active); in that of `CS(=O)(=O)OCCN(CCOS(C)(=O)=O)c1ccc(C=Nc2cccc(Cl)c2)cc1`, 92.7% (active).
In the case of `O=C1C(=O)N(c2cc(Cl)ccc2Cl)C(=O)C(=O)C1c1nc2ccccc2o1`, the growth inhibition is 53.2%.
With `CC1=NC(=Cc2ccc(Cl)cc2)C(=O)N1n1c(-c2ccccc2)nc2ccccc2c1=O`, the growth inhibition is 67.3%.
In the case of `C/C(=N/Nc1ccc([N+](=O)[O-])cc1[N+](=O)[O-])C1=CCC(C(C)(C)C)CC1` (stereo not given), the growth inhibition was -6.7%.
On the same count and under the same terms, in the case of `Cc1ccc(C)c(N2C(=O)C(=O)C(c3nc4ccccc4o3)/C(=N\NC(=O)c3ccccc3O)C2=O)c1` (stereo not given) it was 62.3%; in that of `O=C(/C=C/C=C/c1ccccc1)c1ccco1`, 83% (active).
On the same count and under the same terms, in the case of `O=C1CCC(=O)c2c1c(O)c1ccncc1c2O` it was 98.1% (active).
The same measure, in the same setting: in the case of `CNC(=O)OC(C)CN1c2ccccc2Sc2ccc(Cl)cc21` (stereo not given) it was 89.1% (active); in that of `c1coc(C2=Nc3cccc4cccc(c34)N2)c1`, 50.5%; in that of `CCOC(=O)[C@]12CCC[C@@]1(O)NC(=O)c1cnccc12`, 97.3% (active).
Turning to `Cc1cccc(C)c1N1C(=O)C2Nc3ccccc3SC2C1=O` (stereo not given), the growth inhibition was 98.5% (active).
On the same count and under the same terms, the result for `CCc1cccc(C(C)(C)C)c1NC(=S)N/C=C(\c1ccccc1)S(=O)Cc1ccccc1` (stereo not given) reads 68.4%; that for `CC(=O)Nc1ccc(-c2cnc3ccccc3c2)cc1`, 14.2%; that for `OCC(CO)C1c2cccc3ccc4cccc1c4c23`, 64.5%.
Regarding `O=C1CC(=S)NC(=S)N1`, the growth inhibition is 12.8%.
Still for that read-out and setting: the result for `Cc1c2ccnc(C(N)=O)c2c(C)c2c1[nH]c1ccccc12` reads 76.1% (active); that for `CCC(=O)Sc1ccccc1C(=O)Nc1ccc(Cl)cc1`, 88.5% (active); that for `O=C(O)c1c(Cl)c(Cl)c(Cl)c(Cl)c1-c1c2cc(I)c(=O)c(I)c-2oc2c(I)c(O)c(I)cc12`, 91.3% (active).
Regarding `C=C/C=C/CC=C`, the growth inhibition was 34.2%.
On the same count and under the same terms, in the case of `Cc1ccccc1N1CCN(c2c3c(nc4ccccc24)CCCCC3)CC1` it was 97.2% (active); in that of `N/N=C(\N)c1ccc2ccc3cccnc3c2n1`, 74% (active); in that of `CCCCCC(CCCCC)C(=O)O`, 78.6% (active).
On the same count and under the same terms, the result for `O=Cc1cc(S(=O)(=O)c2ccc(O)c(C=O)c2)ccc1O` reads 98.7% (active).
Still for that read-out and setting: the result for `Cc1ccc(C)c(N2C(=O)C(=O)C(c3nc4ccccc4o3)C(=O)C2=O)c1` reads 99% (active); that for `COC(=O)c1cc(C)c2sc3ccccc3c2c1C`, 73.1% (active).
With `O=C1NC(=O)N(c2ccc(Cl)c(Cl)c2)C1=O`, the growth inhibition was 71.2% (active).
Still for that read-out and setting: the result for `Clc1ccc2oc(N3CCCCC3)nc2c1` reads 98.8% (active).
For `Cc1ccc(N=NC(C(=O)c2ccccc2)C(=O)c2ccccc2)cc1`, the growth inhibition is 93% (active).

A further assay can be described thus: NCI Yeast Anticancer Drug Screen. Data for the mec2-1 strain (AID 157). To be noted: S. cerevisiae mec2-1 strain, at 5.0 µM (retest, dose inferred, filed as 0.5), active compounds read high. A digest of the protocol: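 Cells of the genetically defined mec2-1 yeast strain are incubated with test compound. Inhibition of growth is calculated against vehicle-treated controls.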
For `CCCCCCCCCCCCCCOC(=O)C(N)Cc1ccc(O)cc1` (stereo not given), the growth inhibition is 1%.
Turning to `CN(C)c1ccc(C(O)(Cc2cccc(C#N)c2)c2ccc(N(C)C)cc2)cc1`, the growth inhibition was 0%.
On the same count and under the same terms, the result for `O=C(NNC(=O)c1cccc(C(=O)NNC(=O)c2ccc(Cl)c(Cl)c2)n1)c1ccc(Cl)c(Cl)c1` reads 37%; that for `C=C1C(=O)O[C@H]2[C@H](OC(C)=O)[C@@H](C)CCC/C(C)=C/CC[C@@]3(C)O[C@@H]3C[C@@H]12`, 17%; that for `O=C(c1ccccc1)C1OC1c1ccccc1Cl` (stereo not given), -4%.
The same measure, in the same setting: in the case of `[N-]=[N+]=Nc1ccc(SSCCC(=O)ON2C(=O)CCC2=O)cc1` it was 20%; in that of `Cc1cc(N(CCC#N)CCC#N)ccc1/C(N=Nc1cccc([N+](=O)[O-])c1)=N/NC(=O)c1cc(Cl)ccc1O`, 8%; in that of `CC(C)/C(Cl)=N\OC(=O)Nc1ccc(S(N)(=O)=O)cc1`, 26%.
`CCCCCCCCCCCCCC(=O)OCC(O)CO` (stereo not given): the growth inhibition is 2%.
In the case of `O=C1C=CC(=O)N1C1CCCCC1`, the growth inhibition is 60%.
Take `CCCCCCCCCCCC(=O)OCC1OC(n2cc(F)c(=O)[nH]c2=O)C(N)C(O)C1O` (stereo not given): the growth inhibition is 31%.
As to `CN(C)c1ccc(C2C=C(c3ccccc3)Oc3ccccc32)cc1` (stereo not given), the growth inhibition was 94% (active).
Same read-out and setting: in the case of `CS(=O)(=O)OCCN(CCOS(C)(=O)=O)c1ccc(C=Nc2cccc(Cl)c2)cc1` it was 40%; in that of `O=C1C(=O)N(c2cc(Cl)ccc2Cl)C(=O)C(=O)C1c1nc2ccccc2o1`, 15%; in that of `CC1=NC(=Cc2ccc(Cl)cc2)C(=O)N1n1c(-c2ccccc2)nc2ccccc2c1=O`, -10%.
Regarding `C/C(=N/Nc1ccc([N+](=O)[O-])cc1[N+](=O)[O-])C1=CCC(C(C)(C)C)CC1` (stereo not given), the growth inhibition was -4%.
As to `Cc1ccc(C)c(N2C(=O)C(=O)C(c3nc4ccccc4o3)/C(=N\NC(=O)c3ccccc3O)C2=O)c1` (stereo not given), the growth inhibition is 1%.
`O=C(/C=C/C=C/c1ccccc1)c1ccco1`: the growth inhibition is 14%.
Same read-out and setting: the result for `O=C1CCC(=O)c2c1c(O)c1ccncc1c2O` reads 26%; that for `CNC(=O)OC(C)CN1c2ccccc2Sc2ccc(Cl)cc21` (stereo not given), -11%.
Still for that read-out and setting: in the case of `c1coc(C2=Nc3cccc4cccc(c34)N2)c1` it was 5%; in that of `CCOC(=O)[C@]12CCC[C@@]1(O)NC(=O)c1cnccc12`, 13%; in that of `Cc1cccc(C)c1N1C(=O)C2Nc3ccccc3SC2C1=O` (stereo not given), -1%.
For `CCc1cccc(C(C)(C)C)c1NC(=S)N/C=C(\c1ccccc1)S(=O)Cc1ccccc1` (stereo not given), the growth inhibition was 7%.
Still for that read-out and setting: the result for `CC(=O)Nc1ccc(-c2cnc3ccccc3c2)cc1` reads -13%; that for `OCC(CO)C1c2cccc3ccc4cccc1c4c23`, -3%.
Same read-out and setting: the result for `O=C1CC(=S)NC(=S)N1` reads 0%; that for `Cc1c2ccnc(C(N)=O)c2c(C)c2c1[nH]c1ccccc12`, 12%.
Same read-out and setting: the result for `CCC(=O)Sc1ccccc1C(=O)Nc1ccc(Cl)cc1` reads 28%; that for `O=C(O)c1c(Cl)c(Cl)c(Cl)c(Cl)c1-c1c2cc(I)c(=O)c(I)c-2oc2c(I)c(O)c(I)cc12`, 99% (active).
Consider `C=C/C=C/CC=C`, for which the growth inhibition is -48%.
As to `Cc1ccccc1N1CCN(c2c3c(nc4ccccc24)CCCCC3)CC1`, the growth inhibition was 7%.
Turning to `N/N=C(\N)c1ccc2ccc3cccnc3c2n1`, the growth inhibition was 2%.
The same measure, in the same setting: in the case of `CCCCCC(CCCCC)C(=O)O` it was -7%; in that of `O=Cc1cc(S(=O)(=O)c2ccc(O)c(C=O)c2)ccc1O`, 32%.
Same read-out and setting: the result for `Cc1ccc(C)c(N2C(=O)C(=O)C(c3nc4ccccc4o3)C(=O)C2=O)c1` reads 18%; that for `COC(=O)c1cc(C)c2sc3ccccc3c2c1C`, -8%.
`O=C1NC(=O)N(c2ccc(Cl)c(Cl)c2)C1=O`: the growth inhibition is 1%.
Still for that read-out and setting: in the case of `Clc1ccc2oc(N3CCCCC3)nc2c1` it was -3%; in that of `Cc1ccc(N=NC(C(=O)c2ccccc2)C(=O)c2ccccc2)cc1`, -3%.
